Screens (PubChem)
KCNQ2 block – rat KCNQ2 potassium channel inhibitors, primary screen, cell-based, CHO-K1, FluxOR thallium flux, B-score; 310,000 compounds, 1.1% hits; 20 min; stronger effect = lower value; Potassium voltage-gated channel subfamily KQT member 2 (Rattus norvegicus), O88943; B-score at 10 µM;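 active = fluorescence ratio B-score at most minus 3 library SDs, with starting brightness B-score within 2 library SDs, cut at about -5.5 in these data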
KCNQ2 pot – potentiators of rat KCNQ2 potassium channel; 310,000 compounds, 0.54% hits; AID 2239, 2010; Potassium voltage-gated channel subfamily KQT member 2 (Rattus norvegicus), O88943; B-score at 10 µM; CHO-K1 KCNQ2, FluxOR thallium flux fluorescence; stronger effect = higher value;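 active = fluorescence ratio B-score at least 3 SD of library B-scores, with initial fluorescence B-score within 3 of them, cut at about 5.3 in these data; same plate scores as AID 2156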;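 note: B-score of peak minus minimum over baseline fluorescence ratio after K+ and Tl+ stimulus; positive B-score means potentiation of KCNQ2 with more thallium influx and brighter signal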
Starred values were filed as active, the others as inactive; i = inactive; x = not tested or not shown. A selection: hits, their analogues and other compounds. The true share with any hit is near 1.6%.

SMILES	KCNQ2 block	KCNQ2 pot
CCOc1ccccc1NC(=O)C(NCCc1ccc(OC)cc1)c1ccccc1 (configuration not stated)	i	x
CCN1CCN(CCC(=O)Nc2ccccc2C)CC1	i	x
Cc1ccc(NC(=O)c2ccccn2)c(Br)c1	i	x
Cc1ccc(-n2ncc(C(=O)Nc3cc(Cl)ccc3Cl)c2C2CCNCC2)cc1	i	x
Cc1ccc(NC(=O)c2sc(Cl)nc2-c2ccccc2)cc1	i	x
COc1cccc(NC(=S)N2CCN(S(C)(=O)=O)CC2)c1	i	x
O=c1c2[nH]c3cccc(Cl)c3c2ncn1Cc1ccco1	i	0.98
C=CCc1ccc(OCCn2cccc2C=O)c(OC)c1	i	7.6*
CC1Cc2ccccc2N1C(=S)NC(=O)c1ccc(Cl)cc1Cl (configuration not stated)	i	21*
C=CCn1c(SCc2csc(C)n2)nc2sc3c(c2c1=O)CCCCC3	-8.1*	-8.1
CCOC(=O)C1=C(C)N=c2s/c(=C/c3cccc(OCC(=O)O)c3)c(=O)n2C1c1ccc(F)cc1 (configuration not stated)	i	0.96
O=C(OCC(=O)N(C1CCCCC1)C1CCCCC1)c1ccc(O)cc1	i	0.71
COc1ccc(Nc2nc(NCCN3CCOCC3)nc(Nc3ccc(OC)cc3)n2)cc1	i	0.55
Cc1oc2ccc(OCc3ccc(F)cc3Cl)cc2c1C(=O)O	i	7*
O=C(CCCc1c[nH]c2ccccc12)NCc1ccccc1C(F)(F)F	i	x
Nc1nc2c(nc(SCc3ccccc3Br)n2C2OC(CO)C(O)C2O)c(=O)[nH]1 (configuration not stated)	i	0.49
Cc1cc(C)n(-c2nc3ccccc3nc2N2CCN(S(=O)(=O)c3ccc4ccccc4c3)CC2)n1	-5.9*	-5.9
O=C(NCc1ccco1)c1ccc(Cn2c(=O)c3ccccc3n(Cc3ccc(Cl)cc3)c2=O)cc1	-6.5*	-6.5
COc1ccc(Cl)cc1NC(=O)CN(C)C(=O)Cc1n[nH]c(=O)c2ccccc12	i	x
Cc1cc(C)cc(NC(=O)C2(c3ccccc3)CC2(Cl)Cl)c1 (configuration not stated)	-6.3*	-6.3
COc1ccccc1CNC(=O)CCNS(=O)(=O)c1cc(Br)cnc1N	i	2.8
Cc1cc(C)n(CC(O)COc2ccccc2C(=O)Nc2ccccc2)n1 (configuration not stated)	-6.6*	-6.6
CN(Cc1ccccc1)C(=O)NC1CCCCC1	i	x
Cc1cc(C)c(NC(=O)/C(=C/c2ccco2)c2ccccc2)c(C)c1	-6*	-6
COc1ccccc1NC(=O)C(CC(C)C)NC(=O)C1CCCCC1 (configuration not stated)	i	x
SMILES	KCNQ2 block	KCNQ2 pot
Cc1nc(N2CCN(Cc3ccc4c(c3)OCO4)CC2)c2cc(-c3ccccc3)sc2n1	-6.4*	-6.4
COc1ccc(C(=O)NCc2ccon2)cc1OC1CCN(C(C)C)CC1	i	0.54
O=C(N/N=C/c1ccccc1Br)C1CC1	i	x
Cc1cccc(C)c1NCC(=O)N1CCN(Cc2ccccc2)CC1	i	0.94
CC(=O)C(Cc1ccccc1)(Cc1ccccc1)C(C)=O	i	0.24
O=C1CN(c2ccccc2)C(=S)N1C(=O)c1ccc(Br)cc1	-5.8*	-5.8
CCOC(=O)CN1C(=O)CC(c2ccccc2)C1=O (configuration not stated)	i	x
CC1=CC(C#N)(C#N)C(C#N)(C#N)C(c2ccccc2)N1 (configuration not stated)	i	x
CCOC(=O)CSc1nnc(-c2cc(OC)c(OC)c(OC)c2)o1	i	0.1
CC(C)CCn1nnnc1CN1CCN(C(c2ccccc2)c2ccccc2)CC1	-5.7*	-5.7
CCOc1ccc(C(C)NC(=S)NCc2ccc(F)cc2)cc1 (configuration not stated)	i	2.9
COc1ccc2oc(C(=O)OCC(=O)Nc3cc(S(=O)(=O)N4CCOCC4)ccc3OC)c(C)c2c1	i	2.2
O=C(NCC1CCN(Cc2ccc(Cl)cc2)CC1)C1CCCN(c2ncnc3c2nc2n3CCCCC2)C1 (configuration not stated)	-6.6*	-6.6
CCc1ccc(NC(=S)NCc2ccccc2)cc1	i	0.74
CC(SC1=Nc2ccccc2C2CC=NN12)C(=O)NC1(C#N)CCCCC1 (configuration not stated)	-8.7*	-8.7
CCC(=Nc1ccccc1OC)C1=C(O)CC(c2ccccc2)CC1=O (configuration not stated)	-5.8*	-5.8
Clc1cccc(-c2nnc(SC/C=C/c3ccccc3)n2Cc2ccco2)c1	-8.3*	-8.3
O=C(Nc1ccc(C(=O)O)cc1)/C(=C\c1ccccc1)NC(=O)c1ccco1	i	0.24
O=C(NC1CCN(Cc2ccccc2)CC1)c1cccc(OC(F)F)c1	i	0.15
CN(C)c1ccc(/C=C/c2nc3ccccc3c(=O)n2CCO)cc1	-6*	-6
COc1cc(NC(=O)Nc2ccc(Cl)c(Cl)c2)c(C(=O)O)cc1OC	i	1.6
C/C=C1\COC(C(=O)NCc2ccccc2)(C(F)(F)F)C=C1C=C(C)C (configuration not stated)	i	x
COCCN1C(=O)N[C@@H](c2ccco2)C(C(=O)OC)=C1C	i	0.24
CCOP(=O)(OCC)C(Nc1ccc(C(=O)O)cc1)c1ccccc1 (configuration not stated)	i	0.79
CN(C(=O)COC(=O)c1ccc([N+](=O)[O-])cc1N)c1ccccc1	i	x
SMILES	KCNQ2 block	KCNQ2 pot
CCN(CC)S(=O)(=O)c1cccc(C(=O)OCC(=O)NCc2ccccc2OC)c1	-6.5*	-6.5
Cc1ccc(C2OC3=C(C(=O)CC(C)(C)C3)C(N)=C2C#N)o1 (configuration not stated)	i	5.3*
COC(=O)C1CCN(S(=O)(=O)c2cc3c4c(c2)CCN4C(=O)CC3)CC1	i	x
CCN(CC)S(=O)(=O)c1cc(NC(=O)COc2ccc(C#N)cc2OC)ccc1C	i	x
CCCCNC(=O)c1onc(CSc2cc(C)cc(C)c2)c1C(=O)O	i	1.9
Cc1cc(C)c(OCC(=O)Nc2ccccc2N2CCCCC2)c(C)c1	-5.6*	-5.6
Cc1ccccc1N1CCN(C2CCCN(C(=O)c3cn4cccc(C)c4n3)C2)CC1 (configuration not stated)	i	x
O=C(c1ccc(F)c(F)c1)N1CCC2(CC1)NCCc1[nH]cnc12	i	0.68
COc1ccc(Nc2nc3c([nH]2)c(=O)[nH]c(=O)n3C)cc1	i	0.01
Cc1sc2ncnc(N3CCC(C(=O)Nc4nnc(CC(C)C)s4)CC3)c2c1C	i	x
Cc1ccc2nc(SCC(=O)c3cc(C)n(C)c3C)[nH]c2c1	i	x
Cc1ccc(C(=O)COC(=O)C2C3C=CC(C3)C2C(=O)OCC(=O)c2ccc(C)c(C)c2)cc1C (configuration not stated)	-7.5*	-7.5
COC(=O)c1cn(NC(=O)c2cccc(F)c2)c(=O)c2ccccc12	i	x
COc1ccc(C(CNC(=O)CSc2ccc(Br)cc2)N2CCOCC2)cc1 (configuration not stated)	i	1.4
O=C(CCS(=O)(=O)c1ccccc1)NC1CCCCC1	i	0.47
